Consider 23 compounds from PubChem BioAssay.

The target in experiment [1] is PEG-3 (UniProt Q6IN02). Briefly: inhibition of PEG-3 promoter-driven reporter – cell-based, HeLa, luciferase, CREF/GAPDH counter-screen panel, dose response (AID 624167). The conditions noted are these: CREF/GAPDH counter-screens; HeLa PEG-Prom luciferase reporter, overnight, run 1, dose range 1, at 100 µM (top of the series) unless noted. For orientation: The purpose of a counterscreen is to sort out artefacts and off-target activity.
PEG-3, sequence (Q6IN02 whole entry, looked up): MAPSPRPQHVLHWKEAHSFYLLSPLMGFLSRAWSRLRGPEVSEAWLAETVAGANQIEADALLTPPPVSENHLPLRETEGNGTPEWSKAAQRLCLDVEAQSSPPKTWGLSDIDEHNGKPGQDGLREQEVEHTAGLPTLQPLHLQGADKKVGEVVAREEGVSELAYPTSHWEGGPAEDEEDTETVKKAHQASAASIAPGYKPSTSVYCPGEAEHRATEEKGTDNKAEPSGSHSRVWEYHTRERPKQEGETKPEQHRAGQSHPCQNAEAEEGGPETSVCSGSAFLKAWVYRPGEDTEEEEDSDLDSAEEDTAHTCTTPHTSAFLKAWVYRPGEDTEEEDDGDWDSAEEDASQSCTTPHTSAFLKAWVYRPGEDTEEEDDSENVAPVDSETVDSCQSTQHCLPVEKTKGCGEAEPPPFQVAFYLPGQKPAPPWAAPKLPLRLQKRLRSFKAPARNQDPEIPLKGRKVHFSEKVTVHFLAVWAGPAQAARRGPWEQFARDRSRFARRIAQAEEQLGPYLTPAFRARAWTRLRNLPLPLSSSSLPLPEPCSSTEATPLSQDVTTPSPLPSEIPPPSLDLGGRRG

Experiment [2] concerns the target PEG-3 (UniProt Q6IN02). The experiment is described as above. The conditions noted are these: CREF/GAPDH counter-screens; HeLa PEG-Prom luciferase reporter, overnight, run 2, dose range 1, at 100 µM (top of the series) unless noted.
For experiment [3], the system named is Rat fibroblasts (CREF). The experiment is described as above. The conditions noted are these: CREF/GAPDH counter-screens; run 1, dose range 1, at 100 µM (top of the series).
The test system of experiment [4] is Rat fibroblasts (CREF). Described as above. The conditions noted are these: CREF/GAPDH counter-screens; run 2, dose range 1, at 100 µM (top of the series).
Experiment [5] addresses Tumor necrosis factor receptor superfamily member 10B (Homo sapiens) (UniProt O14763). The experiment is described as follows: viability loss of caspase-8 NB7 cells with TRAIL – with/without TRAIL, luminescence panel, confirmation (AID 651596). The conditions noted are these: NB7 neuroblastoma + caspase-8, TRAIL sensitization, NB7 Caspase-8, with TRAIL, mean of runs, at 10 µM, stronger effect = higher value.

Assay in experiment [6]: as above
The conditions noted are these: NB7 neuroblastoma + caspase-8, without TRAIL, NB7 Caspase-8, without TRAIL, mean of runs, at 10 µM.

Experiment [7] can be described thus: NFkB reporter suppression in cystic fibrosis bronchial cells – cell-based, uHTS hits, panel, cytotoxicity readout, dose response (AID 624344). The conditions noted are these: CF bronchial epithelial cells, PAF-induced NFkB reporter inhibition, with PAF, run 1; at 79 µM (top of the series) unless noted.
Assay in experiment [8]: as above
The conditions noted are these: CF bronchial epithelial cells, PAF-induced NFkB reporter inhibition, with PAF, run 2; at 79 µM (top of the series) unless noted.

Experiment [9] deals with Tumor necrosis factor receptor superfamily member 10B (Homo sapiens) (UniProt O14763). The experiment is described as follows: compound enhancement of TRAIL-induced cell killing – NB7 cells plus caspase-8, luminescence, panel, dose response (AID 652002). The conditions noted are these: NB7 neuroblastoma +caspase-8, TRAIL sensitization, luminescence viability, NB7+Caspase-8, with TRAIL, run 1; at 12.5 µM (top of the series).
Tumor necrosis factor receptor superfamily member 10B (Homo sapiens), sequence (O14763 whole entry, looked up): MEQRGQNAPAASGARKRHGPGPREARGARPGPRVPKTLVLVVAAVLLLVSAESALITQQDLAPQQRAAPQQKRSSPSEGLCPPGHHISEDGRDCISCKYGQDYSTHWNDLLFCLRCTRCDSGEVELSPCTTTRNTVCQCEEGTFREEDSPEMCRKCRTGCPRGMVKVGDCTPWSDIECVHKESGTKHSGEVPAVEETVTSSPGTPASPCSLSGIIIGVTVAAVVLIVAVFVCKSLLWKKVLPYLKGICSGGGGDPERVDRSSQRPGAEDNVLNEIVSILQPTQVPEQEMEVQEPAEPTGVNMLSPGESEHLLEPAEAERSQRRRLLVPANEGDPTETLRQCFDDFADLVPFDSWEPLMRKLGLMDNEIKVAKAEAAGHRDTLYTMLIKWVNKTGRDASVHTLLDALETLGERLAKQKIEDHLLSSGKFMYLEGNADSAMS

Experiment [10] has the same target. The description is as above. The conditions noted are these: NB7 neuroblastoma +caspase-8, TRAIL sensitization, luminescence viability, NB7+Caspase-8, with TRAIL, run 2; at 12.5 µM (top of the series).
Assay in experiment [11]: as above
The conditions noted are these: NB7 neuroblastoma +caspase-8, no TRAIL, compound-alone cytotoxicity counter-screen, luminescence viability, NB7+Caspase-8, run 1; at 12.5 µM (top of the series) unless noted.

Assay in experiment [12]: as above
The conditions noted are these: NB7 neuroblastoma +caspase-8, no TRAIL, compound-alone cytotoxicity counter-screen, luminescence viability, NB7+Caspase-8, run 2; at 12.5 µM (top of the series) unless noted.

What is called inhibition is the relative decrease from the control value, in per cent. Turning to `C=C1CC2(OC1=O)c1ccccc1CCc1ccccc12`, the inhibition with PEG-3 [1] worked out at 102%; with PEG-3 [2] it was 101%; in the experiment on Rat fibroblasts (CREF) [3], 95.7%; in the experiment on Rat fibroblasts (CREF) [4], 97.7%. Also, the activity in [5] is 97.2%; in [6], 99.3%.
On to `O=S(=O)(Nc1cccc2cccnc12)c1ccccc1`, for which the inhibition was 81.7% in the experiment with PEG-3 [1], 97.7% with PEG-3 [2], 102% in experiment [7] and 109% in [8].
For the compound `CC(/C=C/c1ccccc1)=N/NC(=O)c1cc([N+](=O)[O-])cc([N+](=O)[O-])c1`, the inhibition with PEG-3 [1] turned out to be 94.6%; in the experiment with PEG-3 [2] it was 86.3%; in the experiment with Rat fibroblasts (CREF) [3] it was 47.1%. For the same compound, the activity in [5] worked out at 21.2%; in [6], 30.8%.
Regarding `Cc1cc(C(=O)COC(=O)c2ccccc2Br)c(C)n1CC1CCCO1` (stereo not drawn), the results for the inhibition in the experiment with PEG-3 [1] and in the experiment with PEG-3 [2] were 95.8% and 85.4%, respectively. Moreover, the activity in [5] came to 68.1%; in [6], 74.3%.
In the case of `O=C1CCCCC1Sc1nnc(-c2ccc3c(c2)OCO3)o1` (stereo not drawn), the inhibition is 98.4% with PEG-3 [1], 95% with PEG-3 [2], 95% with Rat fibroblasts (CREF) [3] and 94.3% in the experiment on Rat fibroblasts (CREF) [4]. Also, the values for the activity in experiment [5] and in experiment [6] were 48.4% and 35.9%, respectively. Besides, the activity, % sensitization in experiment [9] was 19.6%; in experiment [10] it was 16.8%; in experiment [11], 29.8%; in [12], 21.7%.
With `N/C(=N\OC(=O)c1ccccc1)C(C(=O)NOC(=O)c1ccccc1)C1CCCCC1` (stereo not drawn), the inhibition in the experiment with PEG-3 [1] was 98.8%; with PEG-3 [2] it was 102%. The activity came to 97.6% in [5] and 94.9% in experiment [6].
In the case of `Cc1ccc(-n2cc(-c3ccccc3)c3c(N4CCOCC4)ncnc32)cc1`, the inhibition in the experiment with PEG-3 [1] was found to be 101%; with PEG-3 [2] it was 102%; in experiment [7], 107%; in [8], 101%.
As to `Cc1cnc(NC(=O)C2CC(=O)N(c3cccc(Cl)c3)C2)s1` (stereo not drawn), the inhibition stood at 97.7% in the experiment with PEG-3 [1], 87.8% with PEG-3 [2], 94.9% in [7] and 116% in experiment [8].
As to `CCc1nccn1C(=O)c1cnn2c(C(F)F)cc(-c3ccc(C)cc3)nc12`, the inhibition in the experiment with PEG-3 [1] was determined as 99.1%; with PEG-3 [2], 102%; in experiment [7], 102%; in experiment [8], 115%.
Consider `Cc1cccc(/C=N/Nc2ccc3ccccc3n2)c1`, for which the inhibition with PEG-3 [1] worked out at 101%; with PEG-3 [2], 101%; in the experiment on Rat fibroblasts (CREF) [3], 94.2%; in the experiment on Rat fibroblasts (CREF) [4] it was 96.2%. For the same compound, the activity worked out at 82.4% in [5] and 78.5% in [6].
Turning to `COc1ccc(C(C(=O)NCC2CCCO2)N(Cc2cccs2)C(=O)c2snc(C(N)=O)c2N)cc1` (stereo not drawn), the inhibition in the experiment with PEG-3 [1] came out at 47.8%; with PEG-3 [2] it was 28.4%; in [7] it was 109%; in [8], 101%.
`CCN1CCN(c2ccc(S(=O)(=O)N3CCOCC3)cc2NC(=O)/C=C/c2ccc([N+](=O)[O-])cc2)CC1`: the inhibition is 100% with PEG-3 [1] and 89.1% with PEG-3 [2]. Further, the results for the activity in experiment [5] and in [6] were 50.9% and 62.1%, respectively.
Regarding `CCCn1c(C)cc(C(=O)CN2C(=O)c3ccccc3S2(=O)=O)c1C`, the inhibition with PEG-3 [1] was 97.5%; in the experiment with PEG-3 [2], 98.9%; in the experiment with Rat fibroblasts (CREF) [3], 91.2%; in the experiment with Rat fibroblasts (CREF) [4], 92.1%. The activity in experiment [5] stood at 60.1%; in experiment [6] it was 62.3%.
On to `CS(=O)(=O)c1ccc2nc(NC(=O)CCS(=O)(=O)c3ccccc3)sc2c1`, for which the inhibition with PEG-3 [1] was 85%; with PEG-3 [2], 92.7%; in [7], 98.1%; in experiment [8], 97.7%.
On to `CC(C)(C)C(=O)Nc1cc2nn(-c3ccccc3)nc2cc1Cl`, for which the inhibition was determined as 92.3% in the experiment with PEG-3 [1] and 90.1% in the experiment with PEG-3 [2]. Also, the activity worked out at 98.2% in experiment [5] and 97.7% in experiment [6].
Take `CCCCCCCCCCCCCCC(O)C[N+](C)(CCO)CCO` (stereo not drawn): the inhibition in the experiment with PEG-3 [1] is 94.8%; with PEG-3 [2] it was 101%; in experiment [7] it was 95.6%; in experiment [8], 96.1%. Also, the activity stood at 94.9% in experiment [5] and 96.5% in experiment [6].
On to `CCC1=C(CC2NCCc3ccccc32)CC2c3cc(OC)c(OC)cc3CCN2C1` (stereo not drawn), for which the inhibition with PEG-3 [1] came out at 97.6%; with PEG-3 [2], 99%; in [7], 115%; in [8] it was 105%.
For `CN(C)c1ccc(Nc2nc(N)c3ccccc3n2)cc1`, the inhibition came to 97.9% in the experiment with PEG-3 [1], 99.2% with PEG-3 [2], 97.2% with Rat fibroblasts (CREF) [3] and 98% in the experiment with Rat fibroblasts (CREF) [4]. In addition, the activity in [5] is 95.9%; in [6] it was 95.8%.
Consider `COc1ccc(-n2nc(C(=O)NCC(=O)Nc3cc(OC)c(OC)c(OC)c3)c3ccccc3c2=O)cc1OC`, for which the inhibition in experiment [7] was 102%; in [8], 101%.
For the compound `CNC(=O)c1ccc(NC(=O)C2CCN(c3ncnc4sc(C)c(C)c34)CC2)cc1`, the inhibition in [7] came to 85.3%; in experiment [8], 72%.
On to `Cc1ncc(CO)c2c1Oc1nc(-c3ccccc3F)nc(SCC(=O)N(C)c3ccccc3)c1C2`, for which the inhibition was found to be 105% in [7] and 102% in experiment [8].
`COC(=O)c1c(NC(=O)c2ccc([N+](=O)[O-])o2)sc2c1CCN(C(C)C)C2`: the inhibition turned out to be 95% in the experiment with PEG-3 [1] and 99.1% with PEG-3 [2]. Besides, the activity came out at 46.9% in experiment [5] and 88.7% in experiment [6].
For `O=C(NC1CCCCC1)C(c1cccnc1)N(C(=O)CCl)c1cccc(Cl)c1` (stereo not drawn), the results for the inhibition with PEG-3 [1] and in the experiment with PEG-3 [2] were 97.7% and 102%, respectively. For the same compound, the activity is 99.3% in experiment [5] and 99.5% in experiment [6].
